CYP2C9 inh – blockers of cytochrome P450 2C9 activity – biochemical, luminescence, ADME assay, primary screen. P11712. CYP2C9 Supersomes, luciferin-H conversion. inhibition, % at 5 µM. actives 20% (n = 96,000);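 active = blocking of liver enzyme CYP2C9 beyond about 50% at 5 µM, limit read from the data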
sEH activator – soluble epoxide hydrolase activators, primary screen, biochemical, human sEH; Bifunctional epoxide hydrolase 2 (Homo sapiens), P34913; purified human sEH enzymatic activity, activator screen; activation, % at 2 µM; actives 0.04% (n = 91,000); AID 717, 2007; in the data active = activation above about 37%
CYP2C9 act – human CYP2C9 activators, primary screen, biochemical, luminescence. Cytochrome P450 2C9 (Homo sapiens), P11712. activation factor at 5 µM. actives 1.4% (n = 96,000). recombinant CYP2C9, luciferin-H conversion; hits give high values; factor 1 = untreated enzyme, 0 = blocked;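 active = activation factor of 2 or more for CYP2C9 at a 5 µM dose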;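 also: 0 = sulfaphenazole-blocked wells and 1 = vehicle-only wells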
CYP2C19 inhib – blockers of cytochrome P450 2C19 activity – biochemical, luminescence, ADME assay, primary screen | P33261 | CYP2C19 Supersomes, luciferin-H EGE luminescence, 30 min | inhibition, % at 5 µM | actives 21% (n = 96,000);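 active = CYP2C19 inhibition above a set limit at 5 µM in the primary screen, cut at about 50% in these data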;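 also: plate controls were negative control wells for no effect and 2.5 mM tranylcypromine positive control for full effect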
Target sequence (P33261 whole entry, looked up): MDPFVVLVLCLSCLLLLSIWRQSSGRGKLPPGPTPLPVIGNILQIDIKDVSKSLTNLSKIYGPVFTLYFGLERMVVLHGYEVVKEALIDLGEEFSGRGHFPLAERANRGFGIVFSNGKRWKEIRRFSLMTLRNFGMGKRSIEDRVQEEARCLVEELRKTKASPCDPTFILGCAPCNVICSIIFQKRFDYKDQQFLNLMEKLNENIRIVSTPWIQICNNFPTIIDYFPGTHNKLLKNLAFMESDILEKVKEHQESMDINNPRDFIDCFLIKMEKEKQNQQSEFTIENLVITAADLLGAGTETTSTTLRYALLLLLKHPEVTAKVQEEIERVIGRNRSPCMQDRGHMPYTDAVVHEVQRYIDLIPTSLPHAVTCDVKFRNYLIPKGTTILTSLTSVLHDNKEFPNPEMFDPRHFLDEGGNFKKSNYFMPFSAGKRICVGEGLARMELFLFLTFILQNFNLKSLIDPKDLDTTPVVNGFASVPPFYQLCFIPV
CYP2C19 act – human CYP2C19 activators, primary screen, biochemical, luminescence | recombinant CYP2C19, luciferin-H EGE luminescence; hits give high values; 0 = fully inhibited enzyme, 1 = untreated enzyme | activation factor at 5 µM | 96,000 tested, under 10 active | AID 1025, 2008;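 active = activation factor of at least 2 at 5 µM in the primary screen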;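 also: 0 = wells with 2.5 mM tranylcypromine and 1 = vehicle-only wells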
sEH inhibitor – soluble epoxide hydrolase inhibitors, primary screen, biochemical, human sEH; inhibition, % at 2 µM; recombinant human sEH enzymatic activity assay; Bifunctional epoxide hydrolase 2 (Homo sapiens), P34913; actives 0.34% (n = 91,000); AID 707, 2007; in the data active = inhibition above about 80%
Active calls of the source: *; x = no result shown. An excerpt weighted towards active compounds, which were near 27% of everything screened.

SMILES | CYP2C9 inh | sEH activator | CYP2C9 act | CYP2C19 inhib | CYP2C19 act | sEH inhibitor
CC(NS(=O)(=O)c1ccc(Cl)cc1)C(c1cccs1)N1CCN(C)CC1 (configuration not stated) | x | 4 | x | x | x | 0
Cc1ccc(Cn2ccc(=O)c(OCc3c(Cl)cccc3Cl)c2C)cc1 | 45 | -17 | 0.6 | 65* | 0.3 | 16
Cc1ccc2nc(SCC(=O)Nc3ccc4c(c3)OCCO4)[nH]c2c1 | 83* | 3 | 0.2 | 32 | 0.7 | -1
O=C(Nc1ccccc1F)c1cc2nc(C(F)F)cc(C(F)F)n2n1 | x | -4 | x | x | x | 9
CCc1nnc(NC(=O)CSc2nnnn2C)s1 | x | 0 | x | x | x | 0
O=C1/C(=C/c2cccc3ccccc23)CCCc2ccccc21 | x | 3 | x | x | x | -2
COc1ccc(OC)c(NC(=O)CSCC(=O)O)c1 | -4 | x | 1 | 10 | 0.9 | x
CC(=O)n1c2ccccc2c2ccccc21 | 68* | -22 | 0.3 | 47 | 0.5 | 24
CCCCNC(=O)OCC(CC)NC(=O)OCC(C)C (configuration not stated) | 15 | -2 | 0.9 | 25 | 0.8 | 5
CCOC(=O)C1=C(C)N=C2SC(CC)C(=O)N2C1c1cccc(F)c1 (configuration not stated) | 75* | -12 | 0.2 | 91* | 0.1 | 14
O=C(NC1CCSC1=O)c1ccc(Cl)cc1 (configuration not stated) | -13 | -3 | 1.1 | -2 | 1 | 6
Cc1ccc(-c2cc(C(=O)NCCCn3ccnc3)c3cc(Br)ccc3n2)o1 | 100* | -2 | 0 | 94* | 0.1 | -2
O=C(Nc1ccccc1-c1nc2ccccc2s1)c1cccnc1Cl | 12 | 7 | 0.9 | 1 | 1 | -6
CC(=O)C1=C(O)C=C(c2ccco2)CC1c1ccco1 (configuration not stated) | 51* | -1 | 0.5 | 50* | 0.5 | 0
COC(=O)c1ccc(NC(=O)CCn2cccc2)cc1 | 41 | -1 | 0.6 | 22 | 0.8 | 5
CCCC12CN3CC(CCC)(CN(C1)C3C(O)C(O)C(O)CO)C2=O (configuration not stated) | 4 | -5 | 1 | 3 | 1 | 6
O=C(COC(=O)C1CC1)Nc1ccc(OC(F)F)cc1 | 16 | 2 | 0.8 | 77* | 0.2 | -1
COC(=O)CCC(=O)Nc1cccc(C(=O)Nc2cccc(Cl)c2)c1 | 35 | -29 | 0.7 | 24 | 0.8 | 30
CCOC(=O)C(C)n1cnc2c(nnn2-c2ccc(C)cc2)c1=O (configuration not stated) | 16 | -5 | 0.8 | 2 | 1 | 5
CCc1cccc(C)c1NC(=O)CSc1nc2ccc(N3C(=O)c4ccccc4C3=O)cc2s1 | 51* | -4 | 0.5 | 35 | 0.7 | 6
Cc1[nH]nc2c1C(=O)CC(C)(C)C2 | 1 | x | 1 | -2 | 1 | x
O=C(c1cccc(F)c1)N1CCN(S(=O)(=O)c2ccccc2)CC1 | -1 | 17 | 1 | 76* | 0.2 | -17
CCOc1ccccc1OCCn1ncc2ccc(OC)c(OC)c2c1=O | -24 | 17 | 1.2 | 58* | 0.4 | -14
CCc1ccc(N(C(=O)Cc2cccs2)C(C(=O)NC2CCCCC2)c2cn(C)nc2C)cc1 (configuration not stated) | 40 | -20 | 0.6 | 73* | 0.3 | 22
Cc1ccc(S(=O)(=O)n2cnc3cc([N+](=O)[O-])ccc32)c(C)c1C | -8 | 8 | 1.1 | -13 | 1.1 | -11
SMILES | CYP2C9 inh | sEH activator | CYP2C9 act | CYP2C19 inhib | CYP2C19 act | sEH inhibitor
Brc1ccc(-c2nn3c(-c4ccncc4)nnc3s2)o1 | 16 | x | 0.8 | 69* | 0.3 | x
COc1cc(-c2nc3cnccn3c2Nc2ccc(C(C)C)cc2)ccc1O | 19 | 0 | 0.8 | 11 | 0.9 | 2
COCCNC(=O)C(c1ccco1)N(Cc1ccc(OC)cc1)C(=O)Cn1nnc2ccccc21 (configuration not stated) | -6 | x | 1.1 | -4 | 1 | x
CCn1cnc2sc(-c3ccccc3)cc2c1=O | 71* | 2 | 0.3 | 44 | 0.6 | -2
CC(C(=O)NCc1cccnc1)N1C(=O)c2ccccc2C1=O (configuration not stated) | x | 2 | x | x | x | 0
C(=N\n1cnnc1)/c1ccc2ncccc2c1 | 21 | -10 | 0.8 | 57* | 0.4 | 10
Fc1c(F)c(F)c(CSc2nc3ccccc3[nH]2)c(F)c1F | 26 | -13 | 0.7 | 46 | 0.5 | 16
CCc1cc2cc3c(cc2nc1SCC(=O)N1CCN(C(=O)c2ccco2)CC1)OCO3 | 47 | 5 | 0.5 | 15 | 0.8 | -4
CC(C)CN(CC(C)C)C(=O)Cc1coc2ccc3ccccc3c12 | 12 | -1 | 0.9 | 40 | 0.6 | 3
CCOC(=O)CCNC(C(=O)OCC)c1ccccc1 (configuration not stated) | -14 | 0 | 1.1 | -7 | 1.1 | -4
c1ccc2c(c1)nc1n2CN(Cc2ccc3c(c2)OCO3)CN1 | -11 | x | 1.1 | -10 | 1.1 | x
Cc1c(NC(=O)Nc2ccc(Cl)c(Cl)c2)c(=O)n(-c2ccccc2)n1C | 3 | x | 1 | 13 | 0.9 | x
O=C(CCc1nc2ccccc2[nH]c1=O)OCC(=O)c1cccc2ccccc12 | -13 | 8 | 1.1 | -5 | 1.1 | -8
COc1ccc(-c2nsc(SCC(=O)Nc3cc(C)on3)n2)cc1 | 54* | 6 | 0.5 | 42 | 0.6 | -2
Cc1nc2c(Br)cc(Br)cc2cc1O | 62* | 5 | 0.4 | 29 | 0.7 | -7
CCC(=O)N1CCN(c2ccccc2NC(=O)Cc2ccccc2)CC1 | 42 | -14 | 0.6 | 59* | 0.4 | 12
CC(C)c1ccc2nc3sc(C(=O)N4CCc5ccccc5C4)c(N)c3cc2c1 | 51* | -9 | 0.5 | 9 | 0.9 | 11
CCOC(=O)N1CCN(C(=O)CN(c2cccc(C)c2)S(=O)(=O)c2ccccc2)CC1 | 72* | x | 0.3 | 48 | 0.5 | x
Cc1csc(SCc2nnc(-c3ccc(Cl)cc3)o2)n1 | 24 | -2 | 0.8 | 62* | 0.4 | -1
CCCn1c(SCC(=O)Nc2nccs2)nnc1-c1cccnc1 | -1 | -4 | 1 | 59* | 0.4 | 3
C=CCn1c(=O)c2ccccc2n2c(SC(C)C(=O)Nc3nc(-c4ccccc4)cs3)nnc12 (configuration not stated) | x | -14 | x | x | x | 11
COc1ccc2c(c1)nc(SCC(=O)c1cccs1)n2C | 24 | 0 | 0.8 | 51* | 0.5 | 2
O=C(Cn1nnc(-c2ccc(OCc3ccccc3F)cc2)n1)N1CCOCC1 | x | 2 | x | x | x | -2
CCC(C)NC(=O)COc1ccc(Br)c(C)c1 (configuration not stated) | 22 | 8 | 0.8 | 27 | 0.7 | -11
